{
  "source": "ChEMBL document CHEMBL1157539",
  "about": "“Thousands of chemical starting points for antimalarial lead identification” (Nature, 2010)",
  "assay_type_in_all_cases": "functional",
  "key": {"[1]": {"tested_on": "Plasmodium falciparum", "test": "GSK_TCMDC: Inhibition of Plasmodium falciparum 3D7 in whole red blood cells, using parasite LDH activity as an index of growth. Test compounds present at 2uM"}, "[2]": {"tested_on": "Plasmodium falciparum", "test": "GSK_TCMDC: Inhibition of Plasmodium falciparum Dd2 in whole red blood cells, using parasite LDH activity as an index of growth. Test compounds present at 2uM"}, "[3]": {"tested_on": "HepG2", "test": "GSK_TCMDC: Percent inhibition of human HepG2 cell line. Test compounds present at 10uM."}},
  "data": [
    {"molecule": "CN(C)Cc1ccc(-c2cc3c(-c4ccc(CN(C)C)cc4)ccnc3[nH]2)cc1.O=C(O)C(F)(F)F", "values": [
      {"measurement": "Inhibition", "setting": "[1]", "value": 100, "unit": "%"},
      {"measurement": "Inhibition", "setting": "[2]", "value": 96, "unit": "%"},
      {"measurement": "Inhibition", "setting": "[3]", "value": 86, "unit": "%"}
    ]},
    {"molecule": "COc1cccc(NC(=O)[C@H](C(C)C)n2c(=O)[nH]c3ccccc3c2=O)c1", "values": [
      {"measurement": "Inhibition", "setting": "[1]", "value": 100, "unit": "%"},
      {"measurement": "Inhibition", "setting": "[2]", "value": 100, "unit": "%"},
      {"measurement": "Inhibition", "setting": "[3]", "value": 0, "unit": "%"}
    ]},
    {"molecule": "CCOCn1c(-c2ccccc2)cc2c3c(N)nc(N)nc3ccc21", "values": [
      {"measurement": "Inhibition", "setting": "[1]", "value": 91, "unit": "%"},
      {"measurement": "Inhibition", "setting": "[2]", "value": 66, "unit": "%"},
      {"measurement": "Inhibition", "setting": "[3]", "value": 62, "unit": "%"}
    ]},
    {"molecule": "COc1ccc(NC(=O)/C=C/c2ccccc2Cl)cc1OCCN1CCC(O)(c2ccc(Cl)c(C(F)(F)F)c2)CC1.Cl", "values": [
      {"measurement": "Inhibition", "setting": "[1]", "value": 100, "unit": "%"},
      {"measurement": "Inhibition", "setting": "[2]", "value": 9, "unit": "%"},
      {"measurement": "Inhibition", "setting": "[3]", "value": 37, "unit": "%"}
    ]},
    {"molecule": "Cl.Clc1ccc(C2CCN(CCCOc3ccc4c(c3)CCNCC4)CC2)cc1", "values": [
      {"measurement": "Inhibition", "setting": "[1]", "value": 98, "unit": "%"},
      {"measurement": "Inhibition", "setting": "[2]", "value": 28, "unit": "%"},
      {"measurement": "Inhibition", "setting": "[3]", "value": 93, "unit": "%"}
    ]},
    {"molecule": "CC(C)(Oc1c(C2CCN(CCCCNC(=O)c3ccc(-c4ccc(Cl)cc4)cc3)CC2)ccc2c1CCCC2)C(N)=O", "values": [
      {"measurement": "Inhibition", "setting": "[1]", "value": 93, "unit": "%"},
      {"measurement": "Inhibition", "setting": "[2]", "value": 5, "unit": "%"},
      {"measurement": "Inhibition", "setting": "[3]", "value": 100, "unit": "%"}
    ]},
    {"molecule": "C=C[C@H]1CN2CC[C@H]1C[C@@H]2[C@@H](O)c1ccnc2ccc(OC)cc12", "note": "[QUINIDINE]", "values": [
      {"measurement": "Inhibition", "setting": "[1]", "value": 98, "unit": "%"},
      {"measurement": "Inhibition", "setting": "[2]", "value": 95, "unit": "%"},
      {"measurement": "Inhibition", "setting": "[3]", "value": 0, "unit": "%"}
    ]},
    {"molecule": "CCC[C@@H]([C@@H](CC(C)C)C(=O)N[C@H](C(=O)Nc1nccs1)C(C)(C)SCCNC(=O)OCC)N(O)C=O", "values": [
      {"measurement": "Inhibition", "setting": "[1]", "value": 95, "unit": "%"},
      {"measurement": "Inhibition", "setting": "[2]", "value": 97, "unit": "%"},
      {"measurement": "Inhibition", "setting": "[3]", "value": 0, "unit": "%"}
    ]},
    {"molecule": "COc1ccccc1CCN1CCC(CN(C)Cc2ccc(O)c(Cl)c2)CC1", "values": [
      {"measurement": "Inhibition", "setting": "[1]", "value": 100, "unit": "%"},
      {"measurement": "Inhibition", "setting": "[2]", "value": 52, "unit": "%"},
      {"measurement": "Inhibition", "setting": "[3]", "value": 19, "unit": "%"}
    ]},
    {"molecule": "CN1CCN(CCCN(Cc2cccc(-c3ccc(CNCCc4ccccc4)cc3)c2)C(=O)c2cccs2)CC1.O=C(O)C(F)(F)F", "values": [
      {"measurement": "Inhibition", "setting": "[1]", "value": 100, "unit": "%"},
      {"measurement": "Inhibition", "setting": "[2]", "value": 97, "unit": "%"},
      {"measurement": "Inhibition", "setting": "[3]", "value": 86, "unit": "%"}
    ]}
  ]
}
